According to paper PMC13541613, “GHT-SELEX demonstrates unexpectedly high intrinsic sequence specificity and complex DNA binding of many human transcription factors”:

Legend:
Test in all cases: HT-SELEX; 20 mM HEPES pH 7, 140 mM KCl, 5 mM NaCl, 1 mM K2HPO4, 2 mM MgSO4, 100 uM EGTA, ZnSO4, 0.1% Tween20; room temperature, 1 h; high values mean tight binding
Conditions in all cases: protein: ivt; tags: eGFP (N-terminal); dsDNA, one strand shown
ZNF721 full-length = ZNF721 full-length (Homo sapiens, UniProt Q8TF20-2 1-923)
Sequence of ZNF721 full-length (Q8TF20 other isoform, or with tags, fused parts or gaps): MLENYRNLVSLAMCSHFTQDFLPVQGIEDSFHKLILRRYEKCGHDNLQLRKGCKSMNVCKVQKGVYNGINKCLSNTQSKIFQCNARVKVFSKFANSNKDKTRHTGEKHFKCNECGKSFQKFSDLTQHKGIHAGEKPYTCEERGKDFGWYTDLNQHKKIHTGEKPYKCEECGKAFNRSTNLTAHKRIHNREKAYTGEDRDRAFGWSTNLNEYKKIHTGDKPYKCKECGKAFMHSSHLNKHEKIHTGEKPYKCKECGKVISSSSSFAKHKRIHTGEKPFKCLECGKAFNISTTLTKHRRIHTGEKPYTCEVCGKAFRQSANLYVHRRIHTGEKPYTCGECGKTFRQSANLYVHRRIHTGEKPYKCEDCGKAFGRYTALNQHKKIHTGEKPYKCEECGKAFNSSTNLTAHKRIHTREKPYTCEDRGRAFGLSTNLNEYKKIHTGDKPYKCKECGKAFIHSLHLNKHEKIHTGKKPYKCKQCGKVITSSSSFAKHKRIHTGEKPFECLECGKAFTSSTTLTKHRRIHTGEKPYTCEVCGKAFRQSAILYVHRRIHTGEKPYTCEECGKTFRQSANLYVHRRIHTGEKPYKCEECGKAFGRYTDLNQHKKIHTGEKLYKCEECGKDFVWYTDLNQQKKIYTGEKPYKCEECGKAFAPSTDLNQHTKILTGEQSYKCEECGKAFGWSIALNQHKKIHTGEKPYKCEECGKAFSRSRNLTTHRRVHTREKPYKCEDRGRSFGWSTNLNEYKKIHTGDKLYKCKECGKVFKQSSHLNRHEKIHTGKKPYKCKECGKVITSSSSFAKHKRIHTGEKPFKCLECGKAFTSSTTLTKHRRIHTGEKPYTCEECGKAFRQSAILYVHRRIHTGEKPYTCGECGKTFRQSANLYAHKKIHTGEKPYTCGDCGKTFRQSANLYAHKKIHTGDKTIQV
Summary of the method: (§1)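 In HEPES/KCl low-stringency buffer with Tween20, a bead-immobilised tagged transcription factor (full-length or DNA-binding-domain fragment, from HEK293 lysate or cell-free extract) was incubated with a randomized 40-base DNA library for 1 h at room temperature. DNA retained after washing was heat-eluted, amplified by PCR over successive cycles and Illumina-sequenced, giving ~3 million 60 bp reads per sample. The reported binding signal, a relative k-mer count in those selected reads, rises with tighter binding.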

ZNF721 DBD1 = ZNF721 DBD1 (Homo sapiens, UniProt Q8TF20-2 29-461)
Sequence of ZNF721 DBD1 (Q8TF20 17-449): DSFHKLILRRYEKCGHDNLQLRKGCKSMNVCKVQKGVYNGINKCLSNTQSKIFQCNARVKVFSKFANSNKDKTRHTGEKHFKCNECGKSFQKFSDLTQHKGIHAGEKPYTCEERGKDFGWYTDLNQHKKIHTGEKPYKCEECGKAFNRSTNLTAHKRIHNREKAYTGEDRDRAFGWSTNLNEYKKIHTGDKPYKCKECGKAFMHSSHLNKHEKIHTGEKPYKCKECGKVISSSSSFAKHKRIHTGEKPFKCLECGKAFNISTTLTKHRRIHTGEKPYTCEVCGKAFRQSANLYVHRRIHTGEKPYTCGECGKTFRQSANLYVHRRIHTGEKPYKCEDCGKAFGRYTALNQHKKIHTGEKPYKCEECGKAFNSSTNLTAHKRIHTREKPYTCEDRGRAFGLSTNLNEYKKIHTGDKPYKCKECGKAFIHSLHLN
Summary of the method: as §1

ZNF721 DBD2 = ZNF721 DBD2 (Homo sapiens, UniProt Q8TF20-2 395-923)
Sequence of ZNF721 DBD2 (Q8TF20 383-911): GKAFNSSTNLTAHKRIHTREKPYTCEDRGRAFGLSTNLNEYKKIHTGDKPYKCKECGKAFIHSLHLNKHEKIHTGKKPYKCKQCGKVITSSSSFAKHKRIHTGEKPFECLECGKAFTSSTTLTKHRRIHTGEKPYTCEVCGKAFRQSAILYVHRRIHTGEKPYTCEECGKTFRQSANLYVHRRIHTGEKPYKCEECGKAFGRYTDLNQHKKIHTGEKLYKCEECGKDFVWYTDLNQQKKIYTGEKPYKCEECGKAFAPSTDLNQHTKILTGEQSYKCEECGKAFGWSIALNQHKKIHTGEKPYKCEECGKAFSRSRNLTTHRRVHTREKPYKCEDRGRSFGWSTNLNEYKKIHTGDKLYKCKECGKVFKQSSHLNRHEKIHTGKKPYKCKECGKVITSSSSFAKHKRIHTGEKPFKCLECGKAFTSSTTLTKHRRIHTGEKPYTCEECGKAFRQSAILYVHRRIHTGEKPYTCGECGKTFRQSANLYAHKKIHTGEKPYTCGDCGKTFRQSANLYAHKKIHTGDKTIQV
Summary of the method: as §1

Sequence | binding signal (ZNF721 full-length) [relative 10-mer count] | binding signal (ZNF721 DBD1) [relative 10-mer count] | binding signal (ZNF721 DBD2) [relative 10-mer count]
CACCCCCCCA | 0.16 | 0.00716 | 0.00443
CACAAAAAAA | 0.181 | 0.0107 | 0.0847
AGCTTTTTTC | 0.449 | 0.217 | 0.00467
CTTTTTTTTC | 0.171 | 0.0293 | 0.0669
ACGAAAAAAG | 0.126 | 0.0251 | 0.0417
AAAACAAGCA | 0.157 | 0.00638 | 0.0831
ACCGCCCACC | 0.152 | 0.005 | 0.00204
CCCCCCACCG | 0.17 | 0.00605 | 0.0036
CCCGCCACCC | 0.304 | 0.0125 | 0.00252
ACCAAAAAAA | 0.128 | 0.00904 | 0.0723
CCACACCCCA | 0.124 | 0.00472 | 0.00503
CCCCTCCCAC | 0.218 | 0.0104 | 0.00695
CACACCCCAC | 0.123 | 0.00394 | 0.00419
GAAAAAAGCA | 0.344 | 0.0533 | 0.15
AACAAAAAAA | 0.116 | 0.0078 | 0.069
CCTCCCACCC | 0.255 | 0.0139 | 0.00599
AGCATCCCCA | 0.136 | 0.0121 | 0.0674
GCATACCCAA | 0.217 | 0.00968 | 0.192
ACCCACCCTC | 0.132 | 0.00541 | 0.00647
ACGCCCCACC | 0.11 | 0.00271 | 0.00431
CCCCCGCCCA | 0.167 | 0.00638 | 0.00192
CCCACCACCA | 0.199 | 0.00784 | 0.00599
ACCCCCACAC | 0.108 | 0.00312 | 0.00527
GCCCACCCCA | 0.142 | 0.00505 | 0.00971

Sequence | binding signal (ZNF721 full-length) [relative 10-mer count] | binding signal (ZNF721 DBD1) [relative 10-mer count] | binding signal (ZNF721 DBD2) [relative 10-mer count]
AAAAAAGGCA | 0.18 | 0.00284 | 0.13
CCCACCCCGA | 0.132 | 0.00404 | 0.00192
GCAGCATACC | 0.151 | 0.00147 | 0.158
CAGCGTCTCC | 0.299 | 0.00174 | 0.722
CCCCCCGACC | 0.147 | 0.00482 | 0.00288
CTTTTTTTTA | 0.14 | 0.0207 | 0.0588
CCCACCCGAC | 0.114 | 0.00449 | 0.00479
AGGATACACT | 0.17 | 0.0907 | 0.116
AAGCGTCTCC | 0.163 | 0.084 | 0.0107
CCCACCCCTC | 0.188 | 0.01 | 0.00527
GTGGTGGGGA | 0.14 | 0.00674 | 0.00443
CAGCGTTACC | 0.138 | 0.00147 | 0.297
ACCCCCGCCC | 0.173 | 0.00619 | 0.00348
CCCACCACCC | 0.562 | 0.0272 | 0.00635
ACCCCCACCG | 0.102 | 0.00367 | 0.00336
CACCTCCCCC | 0.188 | 0.00798 | 0.00443
CAGCCCACCC | 0.151 | 0.00431 | 0.0841
CCCCCCCAAC | 0.155 | 0.0044 | 0.00791
CACCACACCC | 0.12 | 0.00486 | 0.00336
GCCCGCCCCC | 0.106 | 0.00413 | 0.00132
CCGTCCACCC | 0.103 | 0.00472 | 0.0036
CCCACCCCCC | 0.427 | 0.0183 | 0.00384
AAAAAAGAGT | 0.101 | 0.00665 | 0.0674
AAGCAGCATA | 0.179 | 0.00216 | 0.199

Sequence | binding signal (ZNF721 full-length) [relative 10-mer count] | binding signal (ZNF721 DBD1) [relative 10-mer count] | binding signal (ZNF721 DBD2) [relative 10-mer count]
CCACGCCCCA | 0.109 | 0.00422 | 0.0024
CCCCGCCGCC | 0.175 | 0.00541 | 0.0012
AAAAAGCTGC | 0.229 | 0.0954 | 0.00372
CGTCCCCACC | 0.115 | 0.00541 | 0.00467
AAAAAAGGTA | 0.109 | 0.00752 | 0.0674
CCGAAAAAAG | 0.106 | 0.016 | 0.0415
CTCCCCCCAC | 0.148 | 0.00794 | 0.00419
CCACCCCCGA | 0.104 | 0.00298 | 0.00264
AAAAACAAGC | 0.123 | 0.0116 | 0.0483
GGGGCGGGGA | 0.131 | 0.00633 | 0.00264
CACCCCGCCC | 0.205 | 0.00656 | 0.003
AGCATCTCCA | 0.132 | 0.0129 | 0.121
CCCAAACCCC | 0.109 | 0.00298 | 0.00168
CCACCACCCA | 0.222 | 0.0105 | 0.00671
CCCCCGCGCC | 0.116 | 0.00381 | 0.00336
CCACCCAGCC | 0.102 | 0.00294 | 0.00264
ACCCCCCCGC | 0.112 | 0.00248 | 0.003
CACCCGCCCA | 0.103 | 0.00358 | 0.0024
CAGCATCCCC | 0.143 | 0.00165 | 0.154
CCCTTCCCCC | 0.141 | 0.00633 | 0.003
CCGTCCCCCC | 0.15 | 0.00693 | 0.00192
GGGGTGGGAC | 0.111 | 0.00449 | 0.00108
AAGCAGCGTA | 0.162 | 0.00124 | 0.201
CCCCGCCCCC | 0.297 | 0.0122 | 0.00228

Sequence | binding signal (ZNF721 full-length) [relative 10-mer count] | binding signal (ZNF721 DBD1) [relative 10-mer count] | binding signal (ZNF721 DBD2) [relative 10-mer count]
AAAAAGGCAT | 0.188 | 0.00266 | 0.155
AGGGGGAGGG | 0.145 | 0.00752 | 0.00515
GCCCACCACC | 0.17 | 0.00688 | 0.00336
AGCGTACCCT | 0.204 | 0.0586 | 0.165
GGGGGGTGGA | 0.145 | 0.00615 | 0.00407
CTCCCCCCCC | 0.158 | 0.00761 | 0.003
CCCTCCACCA | 0.109 | 0.00436 | 0.00659
CCACCCCATC | 0.11 | 0.00509 | 0.00791
CACCGTCCCC | 0.111 | 0.0039 | 0.00252
CGCCCCACCA | 0.117 | 0.00362 | 0.00312
AGCATACCCC | 0.144 | 0.0115 | 0.146
CCCAACCCCC | 0.208 | 0.00789 | 0.00168
AACAAAAAAG | 0.106 | 0.00927 | 0.0439
ACGCTTCATA | 0.122 | 0.2 | 0.00108
AGGGGCGGGG | 0.125 | 0.0044 | 0.00168
ACCCGCCCCA | 0.109 | 0.00307 | 0.0012
GAAAAAAAGC | 0.29 | 0.0712 | 0.0678
CGCACCACCC | 0.108 | 0.00381 | 0.00695
GCACCACCCC | 0.103 | 0.00358 | 0.00815
AAAGCTGCAC | 0.11 | 0.0548 | 0.0024
CAGCCCCCCC | 0.103 | 0.00284 | 0.0267
